Measured values: PubChem BioAssay AID2685 (National Center for Advancing Translational Sciences (NCATS), 2010)
The campaign covered roughly 320,000 compounds. About 2,100 (0.66%) were called active. About 53% were inconclusive and are not listed. Calls follow the shape of the dose curve; as a rule, active = well fitted inhibition curve with a large enough effect in the signal ratio, with a control signal flat (not every such curve was filed as active); inconclusive = small, poorly fitted or top-dose-only effect, or effect the other way, or a change in a side signal; inactive = flat fitted curve, though single readings scatter; the % refers to the signal ratio. For the sample, actives were picked, then their nearest neighbours and some compounds at random.

Assay: qHTS Assay for Lipid Storage Modulators in Drosophila S3 Cells;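 as to cell number change: cells counted by Cell Tracker Red CMTPX staining in the red channel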; as to lipid storage change, negative = inhibition: % is scaled to controls: 0 for no effect and ±100 for the full control effect
Details: BODIPY lipid droplet fluorescence, 18-24 h, cells fed with added oleic acid; cell number change: measured here: cell count max response; series mostly up to 46.1 µM; lipid storage change, negative = inhibition: at the top concentration
Outline: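 Drosophila S3 cells got compounds at several concentrations plus oleic acid (400 uM solution). Laser-scanning cytometry with 488 nm excitation read lipid droplets at 500-530 nm and cells at 575-640 nm. Percent activity was relative to 20 uM Triacsin C.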
Potency is read from the fitted curve at half-maximal effect.

Structure (SMILES)	lipid storage change, negative = inhibition	cell number change	Potency	outcome
COc1ccc(NC(=O)Nc2ccc(C(=O)N3CCOCC3)cc2)cc1OC	-17% (inactive)	-17.3%	–	–
CC(C)N1C/C(=C/c2ccsc2)C(=O)/C(=C/c2ccsc2)C1	–	-15.9%	14.6 µM (active)	–
Cc1ccc(-n2nnnc2SCC(=O)NC2CCCc3ccccc32)c(C)c1 (centres undefined)	16.2% (inactive)	–	–	–
COc1ccc(S(=O)(=O)N2CCN(CC(=O)c3[nH]c(C)c(C(C)=O)c3C)CC2)cc1OC	8.72% (inactive)	3.31%	–	–
N#C/C(=C\c1c(N2CCC(C(N)=O)CC2)nc2ccccn2c1=O)C(=O)NC1CCCCC1	–	-18.3%	0.164 µM (active)	–
Cc1ccc(N(Cc2cc3cc(C)ccc3[nH]c2=O)S(=O)(=O)c2ccccc2)cc1	-0.784% (inactive)	-3.48%	–	–
COCC(=O)NCCSc1c(C)[nH]c2ccccc12	–	–	–	inactive
CCC(C)(C)NC(=O)CN(Cc1cccs1)C(=O)C(=O)Nc1ccc2c(c1)OCCO2	-17.7% (inactive)	3.41%	–	–
CC(C)CNC(=O)NC(=O)COC(=O)C1CSC2(c3ccc(F)cc3)CCC(=O)N12 (centres undefined)	-8.94% (inactive)	5.71%	–	–
CCc1nnc(NC(=O)CSc2nnc(-c3c[nH]c4ccccc34)n2C)s1	3.62% (inactive)	4.19%	–	–
O=C(NC1CCCCC1)C(c1ccncc1)N(C(=O)Cc1cccs1)c1ccccc1 (centres undefined)	12.7% (inactive)	12.4%	–	–
COc1ccc(S(=O)(=O)N(C)CC(=O)N2CCCC2)cc1	-3.08% (inactive)	-6.74%	–	–
COc1cccc(NC(=O)C(Cc2ccccc2)n2cccc2)c1 (centres undefined)	15% (inactive)	23.9%	–	–
CCOC(=O)c1ccc(-c2csc(NC(=O)CN3CCC(C)CC3)n2)cc1	–	3.78%	2.91 µM (active)	–
Cc1ccc(-n2nc3c(=O)n(C(C)C(=O)NCCCc4ccccc4)nc(C)c3c2C)cc1 (centres undefined)	–	-8.4%	–	inactive
COc1ccccc1NC(=O)C(C/C=C(/C)Cl)C(C)=O (centres undefined)	9.77% (inactive)	12.3%	–	–
C[C@H](NC(=O)CCn1nnc2ccccc2c1=O)C(=O)O	9.98% (inactive)	-17.6%	–	–
COc1ccc(N(CC(=O)N/N=C/c2cc3ccc(OC)cc3nc2Cl)S(=O)(=O)c2ccccc2)cc1	6.18% (inactive)	5.98%	–	–
O=C(c1nc2ccc(Cl)cn2c1CN1CCCC(CO)C1)N1CCc2ccccc2C1 (centres undefined)	-5.28% (inactive)	10.9%	–	–
CCCOc1ccc(N2C(=O)CC(N3CCOCC3)C2=O)cc1 (centres undefined)	–	5.36%	–	inactive
CC1=C(C(=O)N(C)C)C(c2ccc(N3CCOCC3)cc2)NC(=O)N1 (centres undefined)	10.6% (inactive)	–	–	–
CC1Cc2ccccc2N1C(=O)CNc1ccccc1N1CCCCC1 (centres undefined)	-0.0673% (inactive)	1.48%	–	–
Cc1ccc(N2CCN(S(=O)(=O)c3cccs3)CC2C)cc1 (centres undefined)	–	-24.3%	3.66 µM (active)	–
COc1cc(OC)cc(C(=O)NCc2ccc3[nH]c(C)cc3c2)c1	–	-3.37%	–	inactive

Structure (SMILES)	lipid storage change, negative = inhibition	cell number change	Potency	outcome
O=C(CCn1c(=O)[nH]c2ccsc2c1=O)N1CCN(Cc2ccc3c(c2)OCO3)CC1	-1.99% (inactive)	–	–	–
CCN(CC)C1CCS(=O)(=O)C1 (centres undefined)	15.6% (inactive)	22.1%	–	–
Cc1cc(C(=O)N2CCCC(C(=O)c3ccc4ccccc4c3)C2)nn1C (centres undefined)	1.31% (inactive)	11.4%	–	–
O=C(NNS(=O)(=O)c1ccccc1)c1cnn(-c2ccccc2)c1-n1cccc1	7.45% (inactive)	9.3%	–	–
N#CC1=C(Nc2ccccc2)SC=C(c2ccc(Cl)c(Cl)c2)N=C1N1CCOCC1	6.25% (inactive)	-15.3%	–	–
O=C(Nc1ccc(F)cc1)c1ccc2[nH]c(=O)c(=O)[nH]c2c1	-21.9% (inactive)	25.6%	–	–
C[C@H](NC(=O)OCc1ccccc1)c1nnc([C@H](C)NC(=O)OCc2ccccc2)o1	2.69% (inactive)	2.65%	–	–
Cc1cc(C)cc(NC(=O)c2sc3nc4n(c(=O)c3c2C)CCC4)c1	–	-23.1%	18.4 µM (active)	–
Nc1[nH]ncc1C(=O)Nc1cccc(C(F)(F)F)c1	–	-8.81%	–	inactive
CCn1c(CCNC(=O)c2ccco2)nc2ccccc21	–	-11.3%	–	inactive
CN1CCN(C(c2ccccn2)c2cc(Cl)c3cccnc3c2O)CC1 (centres undefined)	–	–	–	inactive
CC(=O)Nc1cc(C(F)(F)F)ccc1N1CCOCC1	1.01% (inactive)	3.32%	–	–
Cn1c(SCC(=O)Nc2ccc(Cl)cc2F)nnc1-c1ccco1	–	9.91%	23.1 µM (active)	–
CCOC(=O)Cn1nc(C)c([N+](=O)[O-])c1C	2.28% (inactive)	2.33%	–	–
CCOC(=O)C1CCCN(C(=O)c2ccc3nc(-c4cccc(OC)c4)oc3c2)C1 (centres undefined)	-19.1% (inactive)	6.9%	–	–
O=C(Nc1ccncc1)C1CCN(S(=O)(=O)c2ccc(Cl)c(C(F)(F)F)c2)CC1	–	2.68%	10.3 µM (active)	–
O=C1CCc2cc(S(=O)(=O)NC3CCCCC3)cc3c2N1CC3	–	–	–	inactive [at 0.0737 µM]
COc1ccc(S(=O)(=O)NCC(=O)NCc2cc(=O)n(C)c(=O)n2C)cc1C	-0.472% (inactive)	10.1%	–	–
C/C(=N\NC(=O)CCc1ccc(S(=O)(=O)N2CCOCC2)cc1)c1ccccc1Cl	-11% (inactive)	15.6%	–	–
CS(=O)(=O)N1N=C(c2ccccc2)CC1c1cccs1 (centres undefined)	0.108% (inactive)	-4.84%	–	–
O=C(O)COc1c(-c2ccccc2)oc2ccccc2c1=O	–	10.5%	23.1 µM (active)	–
COc1ccc(C2C(C(=O)c3ccc(C)o3)=C(O)C(=O)N2Cc2cccnc2)cc1OC (centres undefined)	–	1.8%	0.13 µM (active)	–
Cc1cc(C(=O)NNC(=S)NCc2ccco2)nn1C	–	–	–	inactive
O=C(O)c1ccc(NC(=O)c2cn(-c3ccccc3)nc2-c2cccc(Cl)c2)cc1	-13.3% (inactive)	4.66%	–	–

Structure (SMILES)	lipid storage change, negative = inhibition	cell number change	Potency	outcome
CCCn1c(=O)c2sccc2n2c(CCCC(=O)NCC3CCCO3)nnc12 (centres undefined)	–	-21.7%	20.6 µM (active)	–
CCOc1ccc(NC(=S)N2CCC(c3nc4ccccc4[nH]3)CC2)cc1	-3.34% (inactive)	0.472%	–	–
COc1ccc(CC(=O)NCC(=O)N/N=C/c2c[nH]c3ccccc23)cc1	27.6% (inactive)	14.2%	–	–
Cc1ccc(S(=O)(=O)N2CCCCCC2)cc1[N+](=O)[O-]	-26% (inactive)	-8.44%	–	–
COc1cccc(OC)c1NC(=O)C1CCCN1C(=O)NCc1ccccc1 (centres undefined)	–	-20.9%	29.1 µM (active)	–
Cc1cccc(NC(=O)C2CC(=O)n3cnnc3S2)c1 (centres undefined)	–	-1.17%	13 µM (active)	–
Cc1c(NC(=O)CSc2nnc(C(C)Oc3ccc(Cl)cc3)n2-c2ccccc2)c(=O)n(-c2ccccc2)n1C (centres undefined)	6.38% (inactive)	8.96%	–	–
Cc1ccsc1C(=O)N(C)CC(=O)Nc1ccccc1Br	15.6% [at 0.0737 µM] (inactive)	–	–	–
COc1ccc(/C=C2/N=C(SC3CCOC3=O)N(c3cccc(OC)c3)C2=O)cc1 (centres undefined)	-2.83% (inactive)	-7.72%	–	–
COc1ccc(OC)c(NC(=O)CSc2ncccc2C(=O)O)c1	–	–	–	inactive
O=C1/C(=C/c2cccnc2)CCc2c1[nH]c1ccccc21	19% (inactive)	-5.69%	–	–
COc1ccc(-c2csc3ncn(-c4ccccc4)c(=O)c23)cc1OC	–	-7.4%	–	inactive
COc1ccc(CCNC(=O)C2CCN(C(=O)c3ccc(OC)c(OC)c3)CC2)cc1	–	–	–	inactive
O=C(NCc1ccccn1)C1CCN(S(=O)(=O)c2cnc[nH]2)CC1	-1.49% (inactive)	-2.16%	–	–
Cc1cc(-c2nn(C)c(=O)c3ccccc23)ccc1CNC(=O)NC1CCCCC1	11.4% (inactive)	19.3%	–	–
CCOC(=O)[C@H]1[C@H]2COc3cc(OC)ccc3[C@@H]2N2C(=O)c3cc(F)c(F)cc3NC(=O)[C@@]12C	–	-3.7%	6.51 µM (active)	–
Cc1nn(C)c(Cl)c1C(=O)NCC(=O)NCc1ccccc1	-13.1% (inactive)	-13%	–	–
Cc1ccc(-n2ncc3c(SCc4ccccc4)ncnc32)cc1	-1.89% (inactive)	8.14%	–	–
COc1ccc(S(=O)(=O)Nc2c(NC3CCCCC3)c3ccccc3oc2=O)cc1Cl	–	-20.1%	–	inactive
CCOC(=O)CCc1c(C)nc2cc(-c3ccc(F)cc3)[nH]n2c1=O	-1.04% (inactive)	-12%	–	–
Cc1ccc(S(=O)(=O)N(C)c2ccc(C(=O)N3CCC(C(N)=O)CC3)cc2)cc1	–	-5.24%	23.1 µM (active)	–
COc1ccc(CCNC(=O)C2CCC(=O)N2Cc2ccccc2Cl)cc1OC (centres undefined)	–	-14.8%	–	inactive
CCOc1ccc(-n2c(N)c(C(=O)NCc3ccco3)sc2=S)cc1	–	1.94%	–	inactive
COc1cc(CO)c(Br)cc1OCC(=O)Nc1ccccc1C	-9.12% (inactive)	-15.6%	–	–

Structure (SMILES)	lipid storage change, negative = inhibition	cell number change	Potency	outcome
CC(C)C(OC(=O)c1ccco1)C(=O)NC1CCCCC1 (centres undefined)	4.26% (inactive)	10.7%	–	–
CC1CCc2nc(N)c(C#N)c(-c3cccn3C)c2C1 (centres undefined)	12% (inactive)	–	–	–
COc1ccccc1-n1cnnc1SCC(=O)N1CCN(C(=O)c2ccco2)CC1	1.02% (inactive)	21.6%	–	–
CC(=O)c1sc(NC(=O)c2cc(=O)c3ccccc3o2)nc1C	-6.15% (inactive)	-11.4%	–	–
Cc1cccc(NC(=O)CCS(=O)(=O)c2ccccc2)n1	8.98% (inactive)	3.85%	–	–
CC(C)NC(=O)CN(Cc1ccc2c(c1)OCO2)C(=O)CCC(=O)Nc1ccccn1	–	0.42%	18.4 µM (active)	–
O=c1c2cc(Br)ccc2[nH]c(=S)n1Cc1ccccc1	48.1% (inactive)	–	–	–
COc1ccc(NC2=NC3(CCCCC3)N=C(N)N2)cc1	-9.8% (inactive)	-9.76%	–	–
Cn1c(CC(=O)NCCO)c(Sc2ccccc2)c2ccccc21	-11.2% (inactive)	-10.3%	–	–
COc1ccccc1CNN	-3.56% (inactive)	-17.3%	–	–
CCOC(=O)C1(Cc2ccc(Cl)cc2)CCN(C(=O)c2cc(C)nc(C)n2)CC1	0.881% (inactive)	-4.86%	–	–
CNC(=O)c1ncoc1-c1ccc(Cl)cc1	1.92% (inactive)	12.8%	–	–
O=C(CCCCC(=O)NCCCc1ccccc1)NCCCc1ccccc1	–	-16.3%	20.6 µM (active)	–
Cc1[nH]n(-c2ccccc2)c(=O)c1N=Nc1ccc2c(c1)OCO2	-19.5% (inactive)	-5.87%	–	–
O=c1oc(-c2cccs2)nc2sc3c(c12)CCC3	-1.18% (inactive)	1.06%	–	–
Cc1ccc(Cn2nnnc2CN2CCC(O)(c3cccnc3)CC2)cc1	14.9% (inactive)	1.82%	–	–
O=C(OCc1ccc(Cl)c(Cl)c1)c1ccc[nH]1	-19.8% (inactive)	0.855%	–	–
COc1ccc(/C=C/c2c([N+](=O)[O-])c(=O)n(C)c(=O)n2C)cc1	1.15% (inactive)	-2.6%	–	–
COc1ccc(OC)c(S(=O)(=O)Nc2ccc3oc(C)c(C(C)=O)c3c2)c1	–	-9.21%	–	inactive
COc1ccc2nc(SCc3ccccc3C)nc(C)c2c1	-4.04% (inactive)	-12.5%	–	–
Cc1cc(C)n(-c2nnc(C)n2/N=C/c2ccc(O)cc2)n1	11.6% (inactive)	-6.41%	–	–
